Here are results for eight molecules from the supplement of paper PMC13380429.

SMILES strings stand for the structures. A number with no mark means an inactive call.

This test relates to Vero E6 infected with SARS-CoV-2. Description: SARS-CoV-2 infection rate relative to infected DMSO; higher = more infection, active = 60 or less. Conditions: 24 h.
Regarding `CC1(C)S[C@@H]2[C@H](NC(=O)[C@H](NC(=O)N3CCN(S(C)(=O)=O)C3=O)c3ccccc3)C(=O)N2[C@H]1C(=O)O` [mezlocillin] (10 µM), the SARS-CoV-2 infection rate is 97%.
To `C[C@H]1CN(C[C@H](Cc2ccccc2)C(=O)NCC(=O)O)CC[C@@]1(C)c1cccc(O)c1` [alvimopan] (10 µM) belongs 106%; to `O=C1c2ccccc2-c2n[nH]c3cccc1c23` [pyrazolanthrone] (10 µM), 106%.
Take `C[C@@H]1CN(c2c(F)c(N)c3c(=O)c(C(=O)O)cn(C4CC4)c3c2F)C[C@H](C)N1` [sparfloxacin] (10 µM): the SARS-CoV-2 infection rate was 115%.
The same measure for `Nc1nccc(Oc2ccc(NC(=O)c3c[nH]cc(-c4ccc(F)cc4)c3=O)cc2F)c1Cl` [metatinib] (10 µM): 102%.
Take `O=C(O)c1cc(N2N=C(C(F)(F)F)/C(=C/c3ccc(-c4ccccc4)o3)C2=O)ccc1Cl` (10 µM): the SARS-CoV-2 infection rate is 97%.
To `CCOC(=O)Nc1cc2c(c(N)n1)N=C(c1ccccc1)[C@H](C)N2` [mivobulin] (10 µM) belongs 112%; to `Cc1cc(Nc2nc(N[C@@H](C)c3ccc(F)cc3)c(C#N)cc2F)n[nH]1` (10 µM), 110%.
